# Compounds without any hit were thinned out: in the full panel of roughly 83,000, 20% have a hit.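 Values shown are percent growth following 48 h exposure of cells in 96-well plates to a single concentration of compound; below 10 was considered active.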 Activity calls are given as the source filed them.
# Test system: EKVX NSCLC
# Experiment: NCI-60 one-dose screen, 48 h (100 = growth as untreated, 0 = no growth, -100 = all killed)
# Settings: 10 µM
# Experimental: Growth inhibition of the EKVX human Non-Small Cell Lung tumor cell line is measured as a screen for anti-cancer activity. Cells are grown in 96 well plates and exposed to the test compound for 48 hours. Compounds are tested at a single concentration, which is 10^-5 M for most compounds. The reported endpoint is percent growth (GI% or GIPRCNT), where numbers from 0 - 100% represent growth inhibition, and numbers from -100% - 0 represent cell death. For example, a value of 40 represents 60% growth inhibition. A value of 0 means no net growth occurred over the course of the experiment. A value of -40 indicates 40% of cells at the beginning of the experiment died by the end of the experiment. A value of -100 means all cells are dead at the end of the experiment.
# NCI-60 Human Tumor Cell Lines Screen was performed using the standard one-dose NCI protocol, which is described in more detail at https://dtp.cancer.gov/discovery_development/nci-60/default.htm.
# Compounds with GIPRCNT values below 10 were considered active. Activity score was based on GIPRCNT using the following formula: […]
# Score is 0 for GIPRCNT values of 100 or above, 50 for GIPRCNT values of 0, and 100 for GIPRCNT values of -100.
row,SMILES,growth
1,O=C(c1ccccc1)C(Sc1ccccc1)c1ccccc1 (stereo not given),106% (inactive)
2,O=[N+]([O-])C1CC2C=CC1C2 (stereo not given),92.7% (inactive)
3,COc1ccc(-c2nc(SCC(=O)c3ccc(Br)cc3)[nH]c(=O)c2C#N)cc1,107% (inactive)
4,CCOC(=O)Nc1ccc2c(c1)C(=O)N(CC)c1ccccc1O2,32.8% (inactive)
5,O=S(=O)(NC1c2ccccc2Oc2ccccc21)c1cc(Cl)ccc1Cl,98.6% (inactive)
6,N#Cc1ccc(-n2cnc(NC(=O)[C@H]3CCN(C#N)C3)c2)cc1,20.4% (inactive)
7,COc1ccc2oc(=O)cc(C3c4ccc([nH]4)C(c4cc(=O)oc5ccc(OC)cc45)c4ccc([nH]4)C(c4cc(=O)oc5ccc(OC)cc45)c4ccc([nH]4)C(c4cc(=O)oc5ccc(OC)cc45)c4ccc3[nH]4)c2c1 (stereo not given),27.8% (inactive)
8,O=S(=O)(NC1c2ccccc2Oc2ccccc21)c1ccccc1,102% (inactive)
9,O=C1c2cc(Cl)ccc2-c2c(O)cc(Cl)cc21,72.1% (inactive)
10,COc1ccc(Cn2cc3c(c2-c2cc(OC)c(OC)c(OC)c2)CCc2cnoc2-3)cc1[N+](=O)[O-],20.4% (inactive)
11,Cc1nc2cc(-n3c(-c4ccc(F)cc4)nc4ccccc4c3=O)ccc2n1Cc1ccccc1,55.9% (inactive)
12,COc1ccccc1CNCCCN1C(=O)c2ccc3c4c(ccc(c24)C1=O)C(=O)N(CCCNCCNCCCN)C3=O,37.9% (inactive)
13,O=CNc1c(Cl)cc2c(c1Cl)Cc1cc([N+](=O)[O-])ccc1-2,30.7% (inactive)
14,C/C(=N\NC(N)=S)C(C)(C)O,67.1% (inactive)
15,COc1cc(-c2nc(-c3nnc(-c4cccnc4)o3)c3ccccn23)cc(OC)c1OC,106% (inactive)
16,CCCc1ccnc(NS(=O)(=O)c2ccc(N)cc2)n1,58.5% (inactive)
17,Cn1c(N)c(N=Cc2ccccc2)c(=O)n(C)c1=O,100% (inactive)
18,COc1ccc(Cn2cc3c(c2-c2ccccc2)CC(C)(C)c2cnoc2-3)cc1,38.7% (inactive)
19,COc1cc(C2=Nc3c/c(=C\c4c(O)[nH]c5ccc(Cl)cc45)ccc3=N2)cc(OC)c1OC,77.7% (inactive)
20,Oc1ccc(/C=N\Nc2ccccn2)c(O)c1,33% (inactive)

row,SMILES,growth
1,COC(=O)[C@]12CC[C@@H](C)[C@H](C)[C@@H]1C1=CC[C@@H]3[C@@]4(C)C/C(=N\O)[C@H](O)[C@@]5(C)COC(=C45)C[C@@]3(C)[C@]1(C)CC2,-68.6% (active)
2,CCCCCCCOc1cccc(/C=C2/C(=O)N=C3SCCCN32)c1,74.2% (inactive)
3,C#CCNCCCN1C(=O)c2ccc3c4c(ccc(c24)C1=O)C(=O)N(CCCNCC#C)C3=O,-79.3% (active)
4,CC1(C)Cc2c(cn(Cc3ccccc3)c2-c2ccccc2)-c2oncc21,85.2% (inactive)
5,COc1cc(C2c3cc4c(cc3C(O)C(CO)C2CO)OCO4)cc(OC)c1OC (stereo not given),7.57% (active)
6,N#CN1CC[C@H](C(=O)Nc2ncc(-c3ccccc3)s2)C1,-0.13% (active)
7,Cc1cc(O)c(C2=NN(c3ccc(S(N)(=O)=O)cc3)C(c3ccc(N(C)C)cc3)C2)c(C)c1Cl (stereo not given),51.1% (inactive)
8,COc1ccc(-c2ccccc2)cc1C(=O)c1ccc(-c2ccccc2)cc1,88.8% (inactive)
9,COc1cc(Cn2c(-c3ccccc3)cc3c2-c2oncc2CC3)cc(OC)c1,43.7% (inactive)
10,Cc1ccc2c(c1)-c1cc(C)nn1-c1ccc(C#N)cc1O2,65.7% (inactive)
11,Cc1cc(C(C)(C)CC(C)(C)C)ccc1OCCOCC[N+](C)(C)Cc1ccccc1,-0.736% (active)
12,Cc1c(C(=O)N[C@H](CO)Cc2ccccc2)[nH]c2ccc(Cl)cc2c1=O,94.4% (inactive)
13,NC1CCC(Nc2nc(NCc3ccc(-c4ccco4)nc3)c3ncn(C4CCCC4)c3n2)CC1 (stereo not given),-2.93% (active)
14,COCc1cc2c(cc1Br)OCO2,102% (inactive)
15,COc1cc([C@@H]2c3cc4c(cc3[C@H](SC(=N)N)[C@H]3COC(=O)[C@H]23)OCO4)cc(OC)c1OC,33.2% (inactive)
16,COc1ccc(C(=O)n2nc(CC(=O)NCc3ccccc3)nc2N)cc1,113% (inactive)
17,CC(C)(C)CC(C)(C)c1ccc(O)c(Cc2ccc(Cl)cc2Cl)c1,-77.1% (active)
18,CC(=O)CS(C)(=O)=O,93.6% (inactive)
19,COc1ccc2nc(/C=C/c3ccc(N(C)C)cc3)sc2c1,96.9% (inactive)
20,COc1c(C)c(C)c(OC)c2c1[nH]c(=O)c1c3cccnc3cn21,100% (inactive)

# — PubChem BioAssay (NCI)
